Test system: Vero E6 infected with SARS-CoV-2
Assay: inhibition of SARS-CoV-2 cytopathic effect; higher = more antiviral protection, active = above 15
Conditions: 48 h

Measured: inhibition of SARS-CoV-2 cytopathic effect

COc1ccccc1OCC(O)COC(N)=O (stereo not given) [methocarbamol]
inactive: 1 nM -1.87% | 8.33 nM -0.67% | 100 nM -0.79% | 833.33 nM 2.32% | 10000 nM 1.06%

CCC[C@H](N[C@H]1CCc2cc(F)cc(F)c2C1)C(=O)Nc1cn(C(C)(C)CNCC(C)(C)C)cn1
inactive: 1 nM 2.54% | 8.33 nM -2.77% | 100 nM -1.3% | 833.33 nM -9.66% | 10000 nM -10.1%

CN1CCN(Cc2ccc(Nc3ncc(Cl)c(Nc4ccccc4S(=O)(=O)N(C)C)n3)cc2)CC1
inactive: 1 nM 1.64% | 8.33 nM 0.81% | 100 nM 2.68% | 833.33 nM -8.19% | 10000 nM -10.2%

CO[C@H]1/C=C\C=C(/C)C(=O)NC2=CC(=O)C(NCCN(C)C)=C(C[C@@H](C)C[C@H](OC)[C@H](O)[C@@H](C)/C=C(\C)[C@@H]1OC(N)=O)C2=O [alvespimycin]
inactive: 1 nM 0.5% | 8.33 nM 1.37% | 100 nM 0.62% | 833.33 nM 1.28% | 10000 nM 12.4%

O=C(c1ccc(OCCCc2c[nH]cn2)cc1)C1CC1 [ciproxifan]
inactive: 1 nM -1.13% | 8.33 nM -1.91% | 100 nM -1.12% | 833.33 nM 9.43% | 10000 nM 10.2%

O=C(O)c1cc(O)c2c(c1)C(=O)c1cccc(O)c1C2=O [rhein]
inactive: 1 nM -0.32% | 8.33 nM -0.35% | 100 nM -3.51% | 833.33 nM -0.03% | 10000 nM -2.1%

Cc1c(-c2ccccc2)oc2c(C(=O)OCCN3CCCCC3)cccc2c1=O [flavoxate]
inactive: 1 nM -1.05% | 8.33 nM 0.44% | 100 nM 0.93% | 833.33 nM -0.65% | 10000 nM 0.61%

CN1c2ccccc2C(=O)N2CCc3c([nH]c4ccccc34)C21 (stereo in doubt) [evodiamine]
inactive: 1 nM 0.51% | 8.33 nM 2.11% | 100 nM 2.14% | 833.33 nM 4.34% | 10000 nM 2.33%

CCCCCOC(=O)Nc1nc(=O)n([C@@H]2O[C@H](C)[C@@H](O)[C@H]2O)cc1F [capecitabine]
inactive: 1 nM -2.56% | 8.33 nM 0.42% | 100 nM -1.36% | 833.33 nM -0.59% | 10000 nM -1.14%

Oc1ncnc2[nH]ncc12 [allopurinol]
inactive: 1 nM -15.3% | 8.33 nM -12.3% | 100 nM -11.2% | 833.33 nM -10.9% | 10000 nM -7.04%

CN1C(C(=O)Nc2ccccn2)=C(O)c2ccccc2S1(=O)=O [piroxicam]
inactive: 1 nM 0.3% | 8.33 nM -0.73% | 100 nM 0.15% | 833.33 nM 0.8% | 10000 nM 1.41%

CC(C)(C(=O)O)c1ccc(C(=O)CCCN2CCC(OC(c3ccccc3)c3ccccc3)CC2)cc1 [carebastine]
inactive: 1 nM -2.83% | 8.33 nM -1.16% | 100 nM -0.91% | 833.33 nM -2.56% | 10000 nM -0.56%

CCCOc1ccc2[nH]cc(C3=CCNCC3)c2n1
inactive: 1 nM 2.78% | 8.33 nM 1.38% | 100 nM -1.41% | 833.33 nM 2.78% | 10000 nM -1.56%

N#Cc1c[nH]c2c(C(=O)N3CCN(CCc4ccc(F)cc4)CC3)cccc12 [pruvanserin]
inactive: 1 nM 3.23% | 8.33 nM -1.53% | 100 nM 2.62% | 833.33 nM 1.31% | 10000 nM 1.69%

COc1cccc(N(C)C(=S)Oc2ccc3c(c2)CCCC3)n1 [liranaftate]
inactive: 1 nM -2.95% | 8.33 nM 1.62% | 100 nM 0.18% | 833.33 nM -0.32% | 10000 nM 1.9%

CCOc1ccc2nc(SCCN3CCOCC3)[nH]c2c1 [afobazole]
inactive: 1 nM 0.28% | 8.33 nM 0.47% | 100 nM -1.23% | 833.33 nM -0.04% | 10000 nM 1.56%
